Results filed as inconclusive are left out. A number with no mark means an inactive call. Active and inactive are the calls of the source. Calls come from the whole dose curve.
assay: Primary qHTS for inhibitors of SARS-S pseudo-typed particle cell entry (AID 1479145); conditions: SARS-S pseudotyped particle cell entry, luciferase reporter; series mostly up to 57.1 µM; activity change, negative = inhibition: at the top concentration; note: nearly all actives have a fitted effect of over 45% in size
% is set by controls: 0 for no effect and ±100 for the full control effect; potency is the fitted concentration of half-maximal effect.

| Compound | activity change, negative = inhibition | outcome | Potency |
| --- | --- | --- | --- |
| COc1cc2c(c(OC)c1OC)-c1ccc(OC)c(=O)cc1[C@@H](NC(C)=O)CC2 | -3.78% |  |  |
| COc1cc(C(=O)NCc2ccc(OCCN(C)C)cc2)cc(OC)c1OC |  | inactive |  |
| CCn1cc(C(=O)O)c(=O)c2ccc(C)nc21 |  | inactive |  |
| CC(=O)Oc1cc2c(s1)CCN(C(C(=O)C1CC1)c1ccccc1F)C2 (stereo not drawn) |  | inactive |  |
| COC(=O)[C@@H]1CC2=CC(=O)CC[C@]2(C)[C@@]23O[C@@H]2C[C@@]2(C)[C@@H](CC[C@@]24CCC(=O)O4)[C@H]13 |  | inactive |  |
| CO/N=C1\CN(c2nc3c(cc2F)c(=O)c(C(=O)O)cn3C2CC2)CC1CN (stereo not drawn) | -15.4% |  |  |
| OC(Cn1cncn1)(Cn1cncn1)c1ccc(F)cc1F |  | inactive |  |
| CC(=O)Nc1nnc(S(N)(=O)=O)s1 |  | inactive |  |
| CCN1CCN(C(=O)N[C@@H](C(=O)N[C@@H]2C(=O)N3C(C(=O)O)=C(CSc4nnnn4C)CS[C@H]23)c2ccc(O)cc2)C(=O)C1=O |  | inactive |  |
| CC(C)NCC(O)COc1ccc(CCOCC2CC2)cc1 (stereo not drawn) | -9.34% |  |  |
| CCOC(=O)Nc1ccc2c(c1)N(C(=O)CCN1CCOCC1)c1ccccc1S2 | -26.9% |  |  |
| O=C1C(=O)c2ccccc2C(O)=C1C1CCC(c2ccc(Cl)cc2)CC1 (stereo not drawn) |  |  | 0.891 µM (active) |
| CC1(C)NC(=O)N(c2ccc([N+](=O)[O-])c(C(F)(F)F)c2)C1=O |  |  | 35.5 µM (active) |
| CC[C@@]1(O)C(=O)OCc2c1cc1n(c2=O)Cc2cc3c(CN(C)C)c(O)ccc3nc2-1 |  |  | 3.16 µM (active) |
| CC(COc1ccccc1)N(CCCl)Cc1ccccc1 (stereo not drawn) | -3.26% |  |  |
| C[N+]1(C)CCC(OC(=O)C(O)(c2ccccc2)C2CCCC2)C1 (stereo not drawn) |  | inactive |  |
| CC/C=C(\C(=O)N[C@@H]1C(=O)N2C(C(=O)OCOC(=O)C(C)(C)C)=C(COC(N)=O)CS[C@H]12)c1csc(N)n1 | -21.1% |  |  |
| O=C1CCC(N2C(=O)c3ccccc3C2=O)C(=O)N1 (stereo not drawn) | -2.74% |  |  |
| N[C@@H]1CONC1=O | -15.3% |  |  |

| Compound | activity change, negative = inhibition | outcome | Potency |
| --- | --- | --- | --- |
| CC1=NS(=O)(=O)c2cc(Cl)ccc2N1 | -21.8% |  |  |
| CC1=C(C(=O)O)N2C(=O)[C@@H](NC(=O)[C@H](N)c3ccccc3)[C@H]2SC1 | -23.1% |  |  |
| Cc1ccc(S(=O)(=O)NC(=O)NN2CCCCCC2)cc1 | -25% |  |  |
| C[C@@H](c1ncncc1F)C(O)(Cn1cncn1)c1ccc(F)cc1F (stereo partly drawn) | -21.2% |  |  |
| Cc1ccc(S(=O)(=O)NC(=O)NN2CC3CCCC3C2)cc1 (stereo not drawn) |  | inactive |  |
| NNCCc1ccccc1 |  | inactive |  |
| CC(C)[N+](C)(CCOC(=O)C1c2ccccc2Oc2ccccc21)C(C)C | -28.6% |  |  |
| O=C1c2c(O)ccc(O)c2C(=O)c2c(NCCNCCO)ccc(NCCNCCO)c21 | -98.2% |  |  |
| NC(=O)C(c1ccccc1)(c1ccccc1)[C@@H]1CCN(CCc2ccc3c(c2)CCO3)C1 | -1.37% |  |  |
| CC(C)(O)c1ccccc1CC[C@@H](SCC1(CC(=O)O)CC1)c1cccc(/C=C/c2ccc3ccc(Cl)cc3n2)c1 |  | inactive |  |
| CC(=O)SC[C@@H](C)C(=O)N1CCC[C@H]1C(=O)N[C@@H](Cc1ccccc1)C(=O)O | -25.8% |  |  |
| CCCCC1=NC2(CCCC2)C(=O)N1Cc1ccc(-c2ccccc2-c2nn[nH]n2)cc1 |  | inactive |  |
| CC1=C(C(=O)O)N2C(=O)[C@@H](NC(=O)[C@H](N)c3ccc(O)cc3)[C@H]2SC1 | 0.899% |  |  |
| O=C1NC(=O)C(c2ccccc2)(c2ccccc2)N1 |  | inactive |  |
| CNC1(C)C2CCC(C2)C1(C)C (stereo not drawn) |  | inactive |  |
| O=C(O)P(=O)(O)O |  | inactive |  |
| CC[C@@]1(c2ccccc2)NC(=O)N(C)C1=O |  | inactive |  |
| CC[C@@H]([C@H](C)O)n1ncn(-c2ccc(N3CCN(c4ccc(OC[C@@H]5CO[C@@](Cn6cncn6)(c6ccc(F)cc6F)C5)cc4)CC3)cc2)c1=O |  |  | 14.1 µM (active) |
| Nc1[nH]c(=O)ncc1F | -16.2% |  |  |

— PubChem BioAssay (NCATS)
